# According to the supplement of paper PMC9942566:
# ± gives the standard deviation of the averaged measurements.
# Tested on: Serratia marcescens K904 PosmB-luxCDABE reporter (pMQ747)
# Test: PosmB-lux reporter fold induction (RLU/OD600 relative to no-compound control), highest over Biolog concentrations; higher = stronger Rcs reporter activation
# Conditions: wild type K904; 4 h
# Method: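 Serratia marcescens K904 (wild type) or its isogenic ΔrcsB mutant, carrying the Rcs-dependent PosmB-luxCDABE reporter plasmid pMQ747, was grown in LB at OD600 0.1 in Biolog Phenotype MicroArray plates PM11-20 for 4 h at 30-32°C. Each compound is present at 3-4 proprietary concentrations (not stated); per the Fig. S1 legend the value given is the highest fold over those wells. Three independent trials.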
row,Structure (SMILES),PosmB-lux reporter fold induction
1,"O=C(O)CN(CCOCCOCCN(CC(=O)O)CC(=O)O)CC(=O)O (Biolog plate: PM14, well positions: H1-4)",2.37 ± 0.77
2,"NC(=O)N/N=C/c1ccc([N+](=O)[O-])o1 [5-Nitro-2-furaldehyde semicarbazone] (Biolog plate: PM15, well positions: E5-8)",1.67 ± 0.76
3,"CN[C@H](CC(C)C)C(=O)N[C@H]1C(=O)N[C@@H](CC(N)=O)C(=O)N[C@H]2C(=O)N[C@H]3C(=O)N[C@H](C(=O)N[C@H](C(=O)O)c4cc(O)cc(O)c4-c4cc3ccc4O)[C@H](O)c3ccc(c(Cl)c3)Oc3cc2cc(c3O[C@@H]2O[C@H](CO)[C@@H](O)[C@H](O)[C@H]2O[C@H]2C[C@](C)(N)[C@H](O)[C@H](C)O2)Oc2ccc(cc2Cl)[C@H]1O [Vancomycin] (Biolog plate: PM12, well positions: C5-8)",5.39 ± 2
4,"O=C1C=C(O)C(=O)c2ccccc21 [lawsone] (Biolog plate: PM19, well positions: E9-12)",1.63 ± 0.34
5,"CO[C@H]1C[C@H](O[C@H]2[C@H](C)[C@@H](O[C@@H]3O[C@H](C)C[C@H](N(C)C)[C@H]3O)[C@@H](C)C[C@@]3(CO3)C(=O)[C@H](C)[C@@H](O)[C@@H](C)[C@@H](C)OC(=O)[C@@H]2C)O[C@@H](C)[C@@H]1O [Oleandomycin] (Biolog plate: PM15, well positions: F5-8)",3.29 ± 1.7
6,"CO/N=C(\C(=O)N[C@@H]1C(=O)N2C(C(=O)O)=C(COC(N)=O)CS[C@H]12)c1ccco1 [Cefuroxime] (Biolog plate: PM13, well positions: D1-4)",1.85 ± 0.24
7,"CCOc1ccc2ccccc2c1C(=O)N[C@@H]1C(=O)N2[C@@H]1SC(C)(C)[C@@H]2C(=O)O [Nafcillin] (Biolog plate: PM11, well positions: D9-12)",2.29 ± 0.21
8,"CO/N=C(\C(=O)N[C@@H]1C(=O)N2C(C(=O)O)=C(COC(C)=O)CS[C@H]12)c1csc(N)n1 [cefotaxime] (Biolog plate: PM16, well positions: A2-4)",0.992 ± 0.32
9,"CCN(CC)CC(=O)Nc1c(C)cccc1C [lidocaine] (Biolog plate: PM18, well positions: D9-12)",1.37 ± 0.17
10,"CO[C@@]1(NC(=O)CSCC#N)C(=O)N2C(C(=O)O)=C(CSc3nnnn3C)CS[C@@H]21 [Cefmetazole] (Biolog plate: PM15, well positions: A9-12)",1.21 ± 0.23
11,"NC[C@@H]1O[C@H](O[C@H]2[C@@H](O)[C@H](O[C@@H]3[C@@H](O)[C@H](N)C[C@H](N)[C@H]3O[C@H]3O[C@H](CN)[C@@H](O)[C@H](O)[C@H]3N)O[C@@H]2CO)[C@H](N)[C@@H](O)[C@@H]1O [Neomycin] (Biolog plate: PM11, well positions: F9-12)",1.51 ± 0.15
12,"Cc1cc(C)nc(NS(=O)(=O)c2ccc(N)cc2)n1 [Sulfamethazine] (Biolog plate: PM12, well positions: D5-8)",3.6 ± 0.65
13,"O=C(O)CN(CCN(CC(=O)O)CC(=O)O)CC(=O)O (Biolog plate: PM15, well positions: B5-8)",1.66 ± 0.13
14,"CN[C@@H]1[C@H](O)[C@H](NC)[C@H]2O[C@@]3(O)C(=O)C[C@@H](C)O[C@H]3O[C@@H]2[C@H]1O [Spectinomycin] (Biolog plate: PM12, well positions: G1-4)",1.57 ± 0.26
15,"CCn1cc(C(=O)O)c(=O)c2ccc(C)nc21 [Nalidixic Acid] (Biolog plate: PM11, well positions: E9-12)",3.44 ± 0.51
16,"c1ccc(-c2nn(-c3ccccc3)[n+](-c3cccc4ccccc34)n2)cc1 [tetrazolium violet] (Biolog plate: PM20, well positions: B9-12)",0.453 ± 0.17
17,"CO[C@@]1(NC(=O)Cc2cccs2)C(=O)N2C(C(=O)O)=C(COC(N)=O)CS[C@@H]21 [Cefoxitin] (Biolog plate: PM14, well positions: E1-4)",4.05 ± 0.85
18,"Cc1ccc2c(Cl)cc(Cl)c(O)c2n1 [5,7-Dichloro-8-hydroxy-quinaldine] (Biolog plate: PM15, well positions: B9-12)",2.01 ± 0.87
19,"N[C@H](CO)C(=O)O [D-serine] (Biolog plate: PM17, well positions: A2-4)",2.39 ± 1.2
20,"CCn1cc(C(=O)O)c(=O)c2cc(F)c(N3CCNCC3)cc21 [norfloxacin] (Biolog plate: PM16, well positions: B1-4)",1.02 ± 0.2

row,Structure (SMILES),PosmB-lux reporter fold induction
1,"CCC(C)CCCC(=O)N[C@@H](CCN)C(=O)N[C@H](C(=O)N[C@@H](CCN)C(=O)N[C@H]1CCNC(=O)[C@H]([C@@H](C)O)NC(=O)[C@H](CCN)NC(=O)[C@H](CCN)NC(=O)[C@H](CC(C)C)NC(=O)[C@@H](CC(C)C)NC(=O)[C@H](CCN)NC1=O)[C@@H](C)O (stereo not given in full) [Colistin] (Biolog plate: PM11, well positions: C5-8)",2.54 ± 0.89
2,"CC(Oc1ccccc1)C(=O)N[C@@H]1C(=O)N2[C@@H]1SC(C)(C)[C@@H]2C(=O)O (stereo not given in full) [phenethicillin] (Biolog plate: PM19, well positions: F1-4)",86 ± 19
3,"NC(=O)NO [Hydroxyurea] (Biolog plate: PM15, well positions: H5-8)",13.1 ± 1.9
4,"CC1(C)S[C@@H]2[C@H](NC(=O)[C@H](N)c3ccc(O)cc3)C(=O)N2[C@H]1C(=O)O [Amoxicillin] (Biolog plate: PM11, well positions: B1-4)",2.48 ± 0.35
5,"CCn1cc(C(=O)O)c(=O)c2cc(F)c(N3CCNC(C)C3)c(F)c21 (stereo not given) [Lomefloxacin] (Biolog plate: PM11, well positions: B9-12)",1.5 ± 0.2
6,"CN[C@@H]1[C@H](O[C@H]2[C@H](O[C@H]3[C@H](O)[C@@H](O)[C@H](N=C(N)N)[C@@H](O)[C@@H]3N=C(N)N)O[C@@H](C)[C@]2(O)C=O)O[C@@H](CO)[C@H](O)[C@H]1O [streptomycin] (Biolog plate: PM16, well positions: E1-4)",0.916 ± 0.16
7,"CCn1cc(C(=O)O)c(=O)c2cc(F)c(N3CCNCC3)nc21 [Enoxacin] (Biolog plate: PM11, well positions: E5-8)",2.1 ± 0.62
8,"Cc1onc(-c2ccccc2)c1C(=O)N[C@@H]1C(=O)N2[C@@H]1SC(C)(C)[C@@H]2C(=O)O [Oxacillin] (Biolog plate: PM12, well positions: B1-4)",2.16 ± 0.46
9,"CO[C@@H]1[C@@H](OC(N)=O)[C@@H](O)[C@H](Oc2ccc3c(O)c(NC(=O)c4ccc(O)c(CC=C(C)C)c4)c(=O)oc3c2C)OC1(C)C [Novobiocin] (Biolog plate: PM12, well positions: D9-12)",4.98 ± 0.98
10,"NC(CO)C(=O)NO (racemic) [D,L-Serine hydroxamate] (Biolog plate: PM12, well positions: C9-12)",3.63 ± 0.5
11,"S=c1nc[nH]c2nc[nH]c12 [6-Mercapto-purine] (Biolog plate: PM13, well positions: C1-4)",1.6 ± 0.2
12,"NC[C@@H]1O[C@H](O[C@H]2[C@@H](O)[C@H](O[C@@H]3[C@@H](O)[C@H](N)C[C@H](N)[C@H]3O[C@H]3O[C@H](CO)[C@@H](O)[C@H](O)[C@H]3N)O[C@@H]2CO)[C@H](N)[C@@H](O)[C@@H]1O [Paromomycin] (Biolog plate: PM12, well positions: C1-4)",1.63 ± 0.1
13,"Cc1nnc(SCC2=C(C(=O)O)N3C(=O)[C@@H](NC(=O)Cn4cnnn4)[C@H]3SC2)s1 [Cefazolin] (Biolog plate: PM11, well positions: E1-4)",1.18 ± 0.073
14,"C[C@@H]1O[C@@H]1P(=O)(O)O [Phosphomycin] (Biolog plate: PM16, well positions: A5-8)",0.962 ± 0.25
15,"Cn1c(=O)c2c(ncn2C)n(C)c1=O [caffeine] (Biolog plate: PM17, well positions: H5-8)",1.68 ± 0.37
16,"NC(CO)C(=O)NNCc1ccc(O)c(O)c1O (stereo not given) [Benserazide] (Biolog plate: PM20, well positions: A9-12)",1.16 ± 0.17
17,"O=[Si](O)O [sodium metasilicate] (Biolog plate: PM18, well positions: E1-4)",1.11 ± 0.32
18,"NO [hydroxylamine] (Biolog plate: PM19, well positions: G9-12)",1.82 ± 0.33
19,"CC[C@H]1OC(=O)C[C@@H](O)[C@H](C)[C@@H](O[C@@H]2O[C@H](C)[C@@H](O[C@H]3C[C@@](C)(O)[C@@H](O)[C@H](C)O3)[C@H](N(C)C)[C@H]2O)[C@@H](CC=O)C[C@@H](C)C(=O)/C=C/C(C)=C/[C@@H]1CO[C@@H]1O[C@H](C)[C@@H](O)[C@@H](OC)[C@H]1OC [Tylosin] (Biolog plate: PM13, well positions: H9-12)",1.21 ± 0.18
20,"C[C@@H]1NC(=O)[C@@H](N)CNC(=O)[C@H](C2CCNC(=N)N2)NC(=O)/C(=C/NC(N)=O)NC(=O)[C@H](CNC(=O)CC(N)CCCN)NC1=O.N=C1NCC[C@H]([C@@H]2NC(=O)/C(=C/NC(N)=O)NC(=O)[C@H](CNC(=O)C[C@@H](N)CCCN)NC(=O)[C@H](CO)NC(=O)[C@@H](N)CNC2=O)N1 [Capreomycin] (Biolog plate: PM11, well positions: D1-4)",1.24 ± 0.1
